Screens: PubChem, several laboratories
tim23-1 inh = growth inhibitors of tim23-1 mutant yeast, primary screen, luminescence, uHTS; S. cerevisiae tim23-1 growth, BacTiter-Glo luminescence, 24 h; inhibition, % at 20 µM; 330,000 tested, 1.3% active; AID 463212, 2010;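 active means growth inhibition of the mutant yeast at or above 50%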;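 further: temperature-sensitive mutant grown at 25 °C; plate controls were DMSO-treated mutant yeast for no effect and medium wells lacking yeast for full effect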
V-ATPase pHluor = regulators of yeast V-ATPase proton pumping, primary screen, pHLuorin cytosolic pH fluorescence; S. cerevisiae; response, % at 10 µM; 350,000 tested, 0.37% active; AID 504577, 2011; in the data active means response mostly above about 7.3%, no sharp cut-off; inactive means mostly below about 5.4%; further: actives read high
tim10-1 inh = growth inhibitors of tim10-1 mutant yeast, primary screen, luminescence, uHTS | S. cerevisiae tim10-1 ts strain growth, BacTiter-Glo, 24 h | inhibition, % at 20 µM | 330,000 tested, 2.2% active;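 active means inhibition of at least 40%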;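 further: mutant grown at 25 °C; 0% = DMSO wells with yeast and 100% = wells holding no yeast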
SKKanGAS inh = S. pyogenes SKKanGAS growth inhibitors in kanamycin, primary screen, streptokinase expression inhibitor project, SKKanGAS strain, BacTiter-Glo luminescence; 300,000 tested, 1.3% active; 6 h; AID 1662, 2009; inhibition, % at 7.5 µM;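 active means mean replicate score, as percent of positive control median, at least 50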;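 further: strain carries kanamycin resistance gene driven by streptokinase promoter and grows in 40 µg/ml kanamycin; loss of luminescence reflects streptokinase promoter inhibition or plain growth inhibition; 0% = median of DMSO wells and 100% = positive control at its reference dose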
PfHsp90 set2 = growth inhibition of PfHsp90-expressing yeast, primary screen, antimalarial PfHsp90 inhibitor project, S. cerevisiae, BacTiter-Glo luminescence, single point, set 2. BacTiter-Glo ATP, 48 h; yeast lacking PDR1 and PDR3 efflux regulators. inhibition, % at 9.4 µM. 310,000 tested, 0.32% active;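 active means every replicate shows inhibition above about 80%, whatever the replicate mean, limit read from the data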;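 further: 0% = DMSO neutral controls and 100% = 20 µM radicicol positive controls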
TIM10 inh = growth inhibitors of isogenic TIM10 control yeast, primary screen, counter-screen for tim10-1 yeast inhibitor project, luminescence, uHTS; inhibition, % at 10 µM; AID 463195, 2010; S. cerevisiae TIM10 strain growth, BacTiter-Glo luminescence, 24 h; 330,000 tested, 1.4% active;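 active means inhibition of 40% or more at the single tested concentration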;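 further: wild-type TIM10 isogenic control strain grown at permissive 25 °C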
tim23-1 confirm = tim23-1 mutant yeast growth inhibitors, confirmation, luminescence, single concentration | S. cerevisiae tim23-1 growth, BacTiter-Glo luminescence, 24 h | inhibition, % at 20 µM | shares compounds with tim23-1 inh | 4,400 tested, 83% active;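 active means inhibition above about 39% in either of two replicate wells at 20 µM, limit read from the data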;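 further: temperature-sensitive tim23-1 mutant grown at 25 °C; 0% = DMSO wells with yeast and 100% = medium wells without yeast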
Numbers without * were called inactive; nt = no result shown. The list is not random: actives were taken first. Their share in the collection is about 4.6%.

SMILES | tim23-1 inh | V-ATPase pHluor | tim10-1 inh | SKKanGAS inh | PfHsp90 set2 | TIM10 inh | tim23-1 confirm
COc1cc(OC)cc(OC(=O)c2cccc(S(=O)(=O)N3CCN(C)CC3)c2)c1 | 29.5 | 7.4 | 22.3 | 0.0 | nt | 0.7 | nt
N#Cc1ccc(NC(=S)NC(=O)C2CCCCC2)cc1 | 50.8* | 0.5 | 27.0 | nt | 24.6 | 32.9 | 49.0*
Cn1cnnc1SCC(=O)NNC(=O)c1ccc(Cl)cc1 | -0.1 | -3.6 | 3.5 | -1.6 | 0.9 | -2.1 | nt
COc1ccc(Nc2nc3ccc(OC)cc3s2)cc1 | 60.8* | 2.7 | 26.2 | -3.1 | -4.4 | 35.8 | 40.0*
CC1=C(C(=O)OCCC(C)C)C(c2ccc3c(c2)OCO3)NC(=O)N1 (stereo not drawn) | 18.9 | 2.7 | 8.3 | -1.1 | -5.2 | -1.9 | nt
Cc1cccc2nc(-c3ccccc3)nc(N[C@@H](CO)c3ccccc3)c12 | 49.7 | -2.8 | 34.9 | -14.5 | 3.1 | 35.1 | nt
O=C(Nc1nc(-c2cccs2)c(-c2ccccc2)s1)c1ccco1 | 55.3* | 3.8 | 25.6 | 51.8* | -25.7 | 36.0 | 62.4*
CCCCNc1c(-c2ccc(OC)c(SC(C)CC)c2)nc2ccc(C)cn12 (stereo not drawn) | 54.3* | -0.9 | 3.9 | nt | -6.6 | 3.2 | 40.9*
Cc1cn([C@H]2C[C@H](O)[C@@H](CCC(=O)NC(c3ccccc3)c3ccccc3)O2)c(=O)[nH]c1=O | nt | 2.2 | nt | nt | 14.2 | nt | nt
Cc1nc2ccc(NC(=O)CCC3CCCC3)cc2s1 | 26.2 | 0.4 | 5.8 | 3.0 | -0.7 | -5.4 | nt
FC(F)(F)c1ccc(Oc2ccc3cc(Br)ccc3c2)nc1 | -2.4 | 5.2 | 10.1 | -13.9 | 17.9 | 6.8 | nt
CC(=O)n1cc(N(C(=O)CCl)c2ccccc2)c2ccccc21 | 53.7* | -1.1 | 31.9 | -3.2 | 10.6 | 22.1 | 38.3
COc1ccc(OC)c(S(=O)(=O)Nc2cc3c4c(c2)C(C)C(=O)N4CCC3)c1 (stereo not drawn) | 11.2 | -1.2 | 7.8 | -0.3 | -26.0 | 9.9 | nt
COc1ccc(OC)c(NC(=O)c2nc(S(=O)(=O)Cc3ccccc3)ncc2Cl)c1 | 73.1* | 2.5 | 11.0 | -11.8 | 100.5* | 34.3 | -42.8
O=C(Nc1ccc(Cl)c(NC(=O)c2cccs2)c1)c1ccco1 | 54.7* | -0.4 | 26.7 | -4.6 | 16.3 | 9.6 | 48.2*
CCCCOc1cccc(C(=O)N(Cc2ccccc2)C2CCS(=O)(=O)C2)c1 (stereo not drawn) | 13.9 | -0.8 | 11.1 | -0.5 | -4.2 | 18.7 | nt
Nc1ncnc2c1nc(Br)n2[C@@H]1O[C@@H]2COP(=O)(O)O[C@H]2[C@H]1O | -18.1 | -0.8 | 2.6 | 0.5 | -9.3 | -0.1 | nt
CCC(C)Sc1cccc(-c2nc3cnccn3c2NC2CCCCC2)c1 (stereo not drawn) | 50.0 | 5.4 | 20.7 | nt | 19.1 | 19.4 | 41.3*
O=C(O)c1cccc(N/N=C(\N=Nc2ccccc2)c2ccccc2)c1 | 52.9* | 0.9 | 34.3 | 21.4 | 0.2 | 3.0 | 45.9*
O=C1C=C(c2ccc3[nH]ccc3c2)C[C@@H](c2ccc(Cl)cc2)C1 | 51.9* | 4.2 | 33.9 | nt | -66.8 | 26.9 | 46.1*
Cc1cc(C)n2nc(C)c(-c3ccc(Cl)cc3)c2n1 | 51.9* | 0.2 | 16.3 | 3.0 | -2.7 | 14.0 | 29.7
O=C(C[n+]1cccc(O)c1)NCc1ccc(Cl)cc1 | 1.7 | 2.2 | -0.7 | 9.2 | -1.2 | 0.7 | nt
COc1cc(C(=O)NCC2CCCN2S(=O)(=O)c2cccs2)cc(OC)c1OC (stereo not drawn) | -0.5 | -2.7 | -11.9 | -1.9 | 5.9 | 1.3 | nt
COc1ccc(OC)c(NC(=O)CCN2C(=O)c3cccc([N+](=O)[O-])c3C2=O)c1 | 4.4 | -3.4 | 25.1 | -0.7 | -28.3 | 8.0 | nt
Cc1ccc(O)c(N=Nc2ccccc2)n1 | 54.3* | -2.9 | 22.8 | -6.3 | -27.5 | 3.6 | 54.0*
SMILES | tim23-1 inh | V-ATPase pHluor | tim10-1 inh | SKKanGAS inh | PfHsp90 set2 | TIM10 inh | tim23-1 confirm
CCCCNc1c(-c2ccc(OC)c(SC(C)CC)c2)nc2cc(C)ccn12 (stereo not drawn) | 55.2* | 1.2 | 29.0 | nt | -11.8 | 19.7 | 50.8*
O=C(Cn1ncc2c1-c1ccccc1OC2)Nc1nc2ccccc2s1 | 61.7* | -3.4 | 12.3 | -2.6 | -4.3 | 26.6 | 56.6*
CCOC(=O)c1sc(N(Cc2ccccc2)C(=O)CCl)nc1C | 62.0* | -0.3 | 20.4 | -3.7 | -9.3 | 14.2 | 48.2*
C[C@@]12C(=O)Nc3cc(F)c(F)cc3C(=O)N1[C@H]1c3cc(Cl)ccc3OC[C@@H]1[C@@H]2c1ccccc1 | 50.6* | 3.8 | 22.1 | nt | -49.0 | 22.8 | 44.5*
O=C1c2c(O)ccc(O)c2C(=O)c2c(NCCNCCO)ccc(NCCNCCO)c21 | -45.9 | 3.0 | -30.6 | nt | 7.0 | -186.4 | nt
Cc1cc(C)nc(SCC(=O)NC2CCCCC2C)n1 (stereo not drawn) | 7.1 | 1.3 | -0.9 | -6.2 | 6.4 | 7.8 | nt
O=C(COc1ccc(C(=O)NCC2CCCO2)cc1)Nc1cccc(C(F)(F)F)c1 (stereo not drawn) | 12.1 | -0.3 | 11.7 | 12.7 | nt | -16.5 | nt
C=C1CCC2[C@](C)(CO[C@@H]3O[C@H](CO)[C@@H](O)[C@H](O)[C@H]3O)CCC[C@@]2(C)[C@@H]1CCC1=CCOC1=O (stereo partly drawn) | 5.9 | -0.6 | -11.7 | nt | -14.3 | 1.8 | nt
Cc1cc2oc(=O)cc(-c3ccccc3)c2c(C)c1-c1ccc(CO)cc1 | 53.5* | -4.8 | 14.2 | nt | -36.5 | -4.3 | 32.8
O=Cc1cn(CCOc2ccccc2F)c2ccccc12 | 51.1* | 1.8 | 13.6 | 7.7 | 4.7 | 4.9 | 37.7*
COc1cccc(C(=O)Oc2cc3c4c(c2)C(C)=CC(C)(C)N4C(=O)C3=O)c1 | 62.6* | 7.5 | 27.9 | 18.2 | -116.5 | 29.1 | 69.6*
O=c1c(-c2ccccc2)c1-c1ccccc1 | 57.9* | nt | 16.0 | 0.6 | nt | -14.4 | -11.3
CCC(CC)=NNc1cccc([N+](=O)[O-])c1 | 9.3 | -2.6 | 17.1 | 5.3 | -10.3 | 23.0 | nt
O=C(NCC(=O)N(c1cnc2ccccc2c1)C(C(=O)NC1CCCC1)c1ccncc1)c1ccco1 (stereo not drawn) | 68.0* | 3.6 | 2.0 | 0.2 | 3.6 | 12.9 | 9.4
N#Cc1cc(NC(=O)c2ccc(F)cc2)c(=O)n2c1[nH]c1ccccc12 | 12.8 | nt | 2.0 | 18.6 | nt | 0.6 | nt
Nc1ncn(C23CC4CC(CC(C4)C2)C3)n1 | 12.7 | -2.1 | 12.1 | 2.2 | 7.9 | 10.8 | nt
N#C/C(=C\c1cc(Cl)ccc1O)C(=O)NC1CCCCC1 | 30.6 | -2.3 | 27.0 | 9.1 | -8.1 | 22.3 | nt
CCCN1Cc2cccc(C(=O)N3CCN(c4ccc(F)cc4)CC3)c2C1=O | 6.5 | 2.1 | 10.5 | 2.4 | -4.8 | 7.8 | nt
C[C@@]12C(=O)Nc3ccc(Br)cc3C(=O)N1[C@H]1c3ccccc3OC[C@@H]1[C@@H]2c1ccccc1 | 61.5* | -0.9 | 2.1 | nt | 105.1* | 20.2 | 57.5*
